Reference: the supplement of paper PMC7366291
Where a name gives a salt, the structure may show the parent alone. ± gives the standard deviation.

tested on: Danio rerio Tg(wt1b:EGFP) embryo, pronephros; experiment: glomerular separation, fold change vs DMSO control; higher = glomeruli further apart (abnormal); conditions: 25 µM; exposure: 24-48 hpf
Summary of the method: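 Dechorionated Tg(wt1b:EGFP) zebrafish embryos were treated with 25 μM compound in 0.5% DMSO, in HEPES-buffered E3 with 0.003% PTU, from 24 to 48 hpf at 28.5°C. On maximum projections of dorsal pronephros images, 16 hand-placed reference points in Fiji gave distances and angles, and values more than 2 SD from the feature mean were left out. Results are fold changes over the mean of same-day DMSO-treated embryos.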

SMILES	glomerular separation
CS(=O)(=O)c1ccc(C2=C(c3ccccc3)C(=O)OC2)cc1 [Rofecoxib]	0.981 ± 0.22
C[C@]12C=CC(=O)C=C1CC[C@@H]1[C@@H]2C(=O)C[C@@]2(C)[C@H]1CC[C@]2(O)C(=O)CO [Prednisone]	1.19 ± 0.48
CCOC(=O)c1ccc(OC(=O)CCCCCNC(=N)N)cc1 [Gabexate mesilate]	0.986 ± 0.37
Cc1cccc(Nc2ccccc2C(=O)O)c1C [Mefenamic acid]	5.08 ± 1.4
N#Cc1ccc(C(c2ccc(C#N)cc2)n2cncn2)cc1 [Letrozole]	1.1 ± 0.4
Cc1cccc(C)c1NC(=O)CN1CCN(CCCC(c2ccc(F)cc2)c2ccc(F)cc2)CC1 [Lidoflazine]	3 ± 1.2
CC(=O)OC[C@H]1O[C@@H]([S-])[C@H](OC(C)=O)[C@@H](OC(C)=O)[C@@H]1OC(C)=O.CCP(CC)CC.[Au+] [Auranofin]	1.55 ± 0.79
O=C(O)c1cccnc1 [Niacin]	0.706 ± 0.25
CCCOc1ccccc1-c1nc2[nH]nnc2c(=O)[nH]1 [Zaprinast]	1.56 ± 0.95
O=S(=O)(O)c1cc(O)ccc1O [Ethamsylate]	1.12 ± 0.45
CCCN(CCC)S(=O)(=O)c1ccc(C(=O)O)cc1 [Probenecid]	1.41 ± 0.61
C#C[C@]1(O)CC[C@H]2[C@@H]3CCc4cc(OC)ccc4[C@H]3CC[C@@]21C [Ethynylestradiol 3-methyl ether]	0.896 ± 0.42
CCN(CC)CCNC(=O)c1cc(Br)c(N)cc1OC [Bromopride]	0.903 ± 0.35
c1ccc(C2CN3CCSC3=N2)cc1 (centres undefined) [Tetramisole hydrochloride]	0.817 ± 0.29
